# Values without a mark were called inactive. Inconclusive results are not listed. Where a call stands in place of a potency, no number is given. Active and inactive are the calls of the source. Unless noted, calls come from the whole dose curve; as a rule, active = well fitted curve in the direction sought with a large enough effect in the repeat runs; inconclusive = weak or mixed curves; inactive = no such curve, though single readings can be large; an effect the other way counts as inactive or inconclusive.
# Experiments:
# [1] = target: Progesterone receptor (Homo sapiens) (UniProt P06401); assay: qHTS assay to identify small molecule agonists of the progesterone receptor (PR) signaling pathway (AID 1346784; calls by dose curve; note: nearly all actives have a fitted effect of over 30% in size)
# Progesterone receptor (Homo sapiens), sequence (P06401 whole entry, looked up): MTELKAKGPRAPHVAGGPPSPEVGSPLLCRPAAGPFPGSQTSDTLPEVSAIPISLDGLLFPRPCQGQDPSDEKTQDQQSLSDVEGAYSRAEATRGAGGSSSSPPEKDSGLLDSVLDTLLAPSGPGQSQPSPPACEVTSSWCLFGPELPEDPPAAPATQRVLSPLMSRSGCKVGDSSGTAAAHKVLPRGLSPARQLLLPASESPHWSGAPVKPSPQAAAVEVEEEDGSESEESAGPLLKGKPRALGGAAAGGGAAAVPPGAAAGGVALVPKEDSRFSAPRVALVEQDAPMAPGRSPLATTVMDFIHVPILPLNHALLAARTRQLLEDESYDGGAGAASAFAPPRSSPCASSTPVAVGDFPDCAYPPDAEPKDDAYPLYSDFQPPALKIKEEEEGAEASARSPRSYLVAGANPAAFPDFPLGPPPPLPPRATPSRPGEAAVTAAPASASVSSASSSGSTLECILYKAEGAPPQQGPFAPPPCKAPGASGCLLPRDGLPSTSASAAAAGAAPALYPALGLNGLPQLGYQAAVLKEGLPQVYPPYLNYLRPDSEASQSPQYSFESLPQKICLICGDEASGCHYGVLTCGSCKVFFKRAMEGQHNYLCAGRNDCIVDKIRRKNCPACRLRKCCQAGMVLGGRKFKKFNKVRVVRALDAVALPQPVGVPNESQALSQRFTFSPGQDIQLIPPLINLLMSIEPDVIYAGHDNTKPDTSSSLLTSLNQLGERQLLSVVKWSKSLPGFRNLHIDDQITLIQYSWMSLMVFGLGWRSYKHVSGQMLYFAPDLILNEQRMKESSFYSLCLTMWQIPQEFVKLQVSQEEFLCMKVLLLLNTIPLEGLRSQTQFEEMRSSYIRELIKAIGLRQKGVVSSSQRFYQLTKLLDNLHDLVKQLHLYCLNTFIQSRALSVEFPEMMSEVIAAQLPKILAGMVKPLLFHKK
# In short: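 Agonist qHTS: compounds pinned onto 3,000 PR-UAS-bla HEK 293T cells per well in charcoal-stripped serum medium, 16hr at 37C, then beta-lactamase activity measured by LiveBLAzer FRET fluorescence after 2 hours at room temperature.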
# [2] = target: Progesterone receptor (Homo sapiens) (UniProt P06401); assay: qHTS assay to identify small molecule antagonists of the progesterone receptor (PR) signaling pathway (AID 1346795; active = well fitted inhibition curve with a large enough effect in the signal ratio in the repeat runs, not every such curve was filed as active; the % refers to the signal ratio; note: potency is the fitted concentration of half-maximal effect)
# In short: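 Antagonist mode with agonist R5020 at 1 nM final and 16 hr incubation at 37C. Reporter was beta-lactamase driven by UAS in HEK293T (PR-UAS-bla), 2% charcoal-stripped serum; signal from LiveBLAzer FRET substrate, 2 hr at room temperature.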
# [3] = qHTS assay to identify small molecule antagonists of the progesterone receptor (PR) signaling pathway - cell viability counter screen (AID 1346798); note: series mostly up to about 92 µM; nearly all actives have a fitted effect of over 50% in size
# In short: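 Cytotoxicity read as CellTiter-Glo luminescence (30 min, room temperature) in the same wells as the beta-lactamase readout. HEK293T PR-UAS-bla cells in charcoal-stripped 2% FBS received compound and R5020, then 16 h at 37C, 5% CO2.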
# [4] = qHTS assay to identify small molecule agonists of the progesterone receptor (PR) signaling pathway - cell viability counter screen (AID 1346799; calls by dose curve; note: nearly all actives have a fitted effect of over 45% in size)
# In short: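 Cytotoxicity measured by CellTiter-Glo luminescence (30 min, RT) in the same wells as the PR beta-lactamase agonist read. Those HEK293T cells had 16 h compound treatment at 37 C in 2% charcoal-stripped FBS medium.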
# [5] = qHTS assay to identify small molecule antagonists of the TGF-beta/Smad signaling pathway - cell viability counter screen (AID 1346824); note: nearly all actives have a fitted effect of over 50% in size
# In short: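 SBE-bla HEK 293T cells were plated overnight at 37 C, then given compounds in DMSO plus TGF-beta1 (added as 0.25 ng/mL solution) for 5 hr. After the bla read, CellTiter-Glo was added to the same wells and luminescence read after 30 min at room temperature.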
# [6] = qHTS assay to identify small molecule agonists of the TGF-beta/Smad signaling pathway - cell viability counter screen (AID 1346829); note: top concentration of the series differs between compounds; nearly all actives have a fitted effect of over 45% in size
# In short: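 CellTiter-Glo luminescence readout; SBE-bla HEK 293T cells, overnight plating, compound 5 hr at 37 C/5% CO2, then bla substrate 2 hr RT, then CellTiter-Glo 30 min RT.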
# [7] = qHTS assay to identify small molecule agonists of the TGF-beta/Smad signaling pathway (AID 1346859; active = well fitted activation curve with a large enough effect in the signal ratio in the repeat runs, not every such curve was filed as active; the % refers to the signal ratio; note: series mostly up to about 77 µM)
# In short: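 Fluorescence (ex 405 nm; em 460 and 530 nm) was read 2 h after LiveBLAzer FRET substrate at RT. The preceding compound treatment of overnight-plated SBE-bla HEK293T cells lasted 5 h at 37 C.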
# [8] = target: Thyrotropin-releasing hormone receptor (Homo sapiens) (UniProt P34981); assay: qHTS assay to identify small molecule antagonists of the thyrotropin-releasing hormone receptor (TRHR) signaling pathway (AID 1346877; active = well fitted inhibition curve with a large enough effect in the repeat runs, not every such curve was filed as active; note: series mostly up to about 51 µM)
# Thyrotropin-releasing hormone receptor (Homo sapiens), sequence (P34981 whole entry, looked up): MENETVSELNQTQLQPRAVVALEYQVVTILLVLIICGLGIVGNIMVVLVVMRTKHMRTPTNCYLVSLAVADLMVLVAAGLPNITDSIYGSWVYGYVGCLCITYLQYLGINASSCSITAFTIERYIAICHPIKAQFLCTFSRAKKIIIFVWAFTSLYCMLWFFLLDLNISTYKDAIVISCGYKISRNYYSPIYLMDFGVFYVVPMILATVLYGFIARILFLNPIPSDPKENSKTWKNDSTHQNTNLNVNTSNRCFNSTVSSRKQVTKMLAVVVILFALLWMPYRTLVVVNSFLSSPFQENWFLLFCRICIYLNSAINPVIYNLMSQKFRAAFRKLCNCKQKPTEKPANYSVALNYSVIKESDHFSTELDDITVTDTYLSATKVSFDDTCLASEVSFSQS
# In short: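 Cells (TRHR-HEK293) are plated and kept 18 h at 37 °C/5% CO2. A calcium-sensitive dye is added for 2 h, compound follows for 5 min at room temperature, and TRH is then given at 1 nM final.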
# [9] = target: Thyrotropin-releasing hormone receptor (Homo sapiens) (UniProt P34981); assay: qHTS assay to identify small molecule agonists of the thyrotropin-releasing hormone receptor (TRHR) signaling pathway (AID 1346891; calls by dose curve; note: series mostly up to about 58 µM)
# In short: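 Agonist-mode intracellular calcium readout: kinetic fluorescence over 3 min at 1 s intervals after compound addition to TRHR-HEK293 cells (18 h seeded, 2 h dye-loaded at 37 C). Fifteen concentrations, triplicates.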
# [10] = Human pregnane X receptor (PXR) small molecule agonists, qHTS cell viability counter screen (AID 1346977); note: nearly all actives have a fitted effect of over 50% in size; note: potency is the fitted concentration of half-maximal effect
# In short: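 Same-well viability read: CellTiter-Fluor added after 23 hr compound exposure, fluorescence measured 1 hr later. Cells were PXR-Luc HepG2 seeded at 2,000/well in 5% charcoal-stripped FBS medium, rested 5 hr before dosing at 37 C.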
Compound,outcome [1],Potency [2],Potency [3],Potency [4],Potency [5],Potency [6],outcome [7],outcome [8],Potency [9],Potency [10]
Nc1cnn([C@@H]2O[C@H](CO)[C@@H](O)[C@H]2O)c(=O)n1,inactive,19.4 µM (active),inactive,inactive,inactive,inactive,inactive,inactive,inactive,inactive
Cc1cc(C)c(S(=O)(=O)O)cc1N=Nc1cc(S(=O)(=O)O)c2ccccc2c1O,inactive,inactive,inactive,inactive,inactive,inactive,inactive,inactive,inactive,24.3 µM (active)
Cc1cc(NC(=O)C(=O)O)cc(C)c1Oc1ccc(O)c2c1CCC2,inactive,inactive,inactive,inactive,inactive,inactive,inactive,inactive,inactive,inactive
CC(C)NCC(O)COc1ccc(CC(N)=O)cc1 (stereo not given),inactive,inactive,inactive,inactive,inactive,inactive,inactive,inactive,inactive,inactive
O=S1(=O)N=C(O)c2ccccc21,inactive,inactive,inactive,inactive,inactive,inactive,inactive,inactive,inactive,inactive
Cc1cccc(C(C)(C)C)c1O,inactive,inactive,inactive,inactive,inactive,inactive,inactive,inactive,inactive,inactive
CC(=O)SCc1ccco1,inactive,inactive,inactive,inactive,inactive,inactive,inactive,inactive,inactive,inactive
CCCCCC/C=C/C=O,inactive,inactive,inactive,inactive,inactive,inactive,inactive,inactive,inactive,inactive
CCOC(=O)C1=NN(c2ccccc2)C(=O)C1,inactive,inactive,inactive,inactive,inactive,inactive,inactive,inactive,inactive,inactive
CN1CCC[C@@H]1c1cccnc1,inactive,inactive,inactive,inactive,inactive,inactive,inactive,inactive,inactive,inactive
CCCC(=O)OCC,inactive,inactive,inactive,inactive,inactive,inactive,inactive,inactive,inactive,inactive
C=CCCCCCC,inactive,inactive,inactive,inactive,inactive,inactive,inactive,inactive,inactive,inactive
